Assay outcomes as filed in PubChem BioAssay.
Pol beta inh – qHTS Assay for Inhibitors of DNA Polymerase Beta; Pol beta primer extension/strand displacement, fluorescence kinetic; Potency, µM (titrated, usually from 114 µM), most hits filed as inhibitors; 340,000 compounds, 1.3% hits; AID 485314, 2010
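Kinetic readout of DNA synthesis with strand displacement by Pol beta. Compound and 10 nM enzyme sit 15 min at room temperature; 50 nM substrate starts the reaction, read immediately and at 10 min.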
POLK inh – qHTS for Inhibitors of Polymerase Kappa. AID 588579, 2011. 400,000 compounds, 0.53% hits. Potency, µM (titrated, usually from 107 µM), hits mostly inhibitors. purified Pol kappa, fluorescent DNA synthesis assay, 10 min. DNA polymerase kappa (Homo sapiens), Q9UBT6
Target sequence (Q9UBT6 whole entry, looked up): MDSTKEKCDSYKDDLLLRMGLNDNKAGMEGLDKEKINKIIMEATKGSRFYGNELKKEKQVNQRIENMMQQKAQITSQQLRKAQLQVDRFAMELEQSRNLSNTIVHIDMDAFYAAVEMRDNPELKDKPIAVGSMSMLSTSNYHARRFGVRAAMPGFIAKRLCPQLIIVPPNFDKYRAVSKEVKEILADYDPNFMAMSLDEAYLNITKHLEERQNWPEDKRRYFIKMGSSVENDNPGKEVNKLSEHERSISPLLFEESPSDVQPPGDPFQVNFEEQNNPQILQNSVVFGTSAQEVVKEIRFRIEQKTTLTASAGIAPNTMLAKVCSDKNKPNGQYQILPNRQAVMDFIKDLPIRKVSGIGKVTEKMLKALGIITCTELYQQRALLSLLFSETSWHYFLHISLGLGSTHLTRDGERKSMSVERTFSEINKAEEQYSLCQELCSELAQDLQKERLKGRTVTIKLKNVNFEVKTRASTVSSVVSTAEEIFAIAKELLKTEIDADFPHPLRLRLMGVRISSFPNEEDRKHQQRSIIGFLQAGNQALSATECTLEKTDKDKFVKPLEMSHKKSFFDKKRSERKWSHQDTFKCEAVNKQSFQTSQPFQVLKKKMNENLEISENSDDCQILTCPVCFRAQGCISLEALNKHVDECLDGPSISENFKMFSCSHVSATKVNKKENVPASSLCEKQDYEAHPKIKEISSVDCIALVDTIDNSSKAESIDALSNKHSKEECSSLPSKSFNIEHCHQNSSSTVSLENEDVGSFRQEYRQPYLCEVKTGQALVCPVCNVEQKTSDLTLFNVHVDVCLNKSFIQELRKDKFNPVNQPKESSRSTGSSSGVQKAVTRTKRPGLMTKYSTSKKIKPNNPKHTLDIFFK
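Inhibition of 10 nM Pol kappa is measured by a fluorescent read-out at 0 and 10 min following addition of 50 nM substrate (final), with a 15-min room-temperature compound preincubation.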
Pol iota inh – qHTS for Inhibitors of Polymerase Iota | Potency, µM (series often up to 115 µM), hits mostly inhibitors | AID 588590, 2011 | 390,000 compounds, 1% hits | Pol iota fluorescent replication assay, 10 min
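Fluorescent replication assay read twice, at 0 min and 10 min after adding 50 nM (final) substrate. Enzyme (10 nM) and compounds were first incubated 15 min at room temperature; enzyme-free buffer wells were negative controls.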
FEN1 inh – qHTS Assay for the Inhibitors of Human Flap endonuclease 1 (FEN1); AID 588795, 2011; Potency, µM (series often up to 114 µM), usual class: inhibitors; 390,000 compounds, 0.35% hits; Recombinant FEN1 flap cleavage, fluorescence, 15 min; note: nearly all actives have a fitted effect of over 65% in size
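Enzyme 10 nM, 15 min RT preincubation with compound; start with substrate 50 nM final; reads at 0 and 15 min; qHTS titration, four-parameter Hill fit.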
PGK inhibitor – qHTS Assay to Find Inhibitors of Phosphoglycerate Kinase; Potency, µM (titrated, usually from 57.5 µM), usual class: inhibitors; 380,000 compounds, 0.043% hits; PGK/GAPDH coupled, Kinase-Glo luminescence, 60 min; note: nearly all actives have a fitted effect of over 60% in size
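Recombinant glycosomal PGK reaction used 1,3-bisphosphoglycerate generated in-well by GAPDH (100nM final) in 100mM TEA pH 7.6, 5mM MgCl2, 0.01% Tween-20. After 60 minutes at room temperature, ATP was read by Kinase-Glo Plus luminescence end-point.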
POLH inh – qHTS for Inhibitors of Polymerase Eta; DNA polymerase eta (Homo sapiens), Q9Y253; recombinant Pol eta, fluorescent DNA replication assay; Potency, µM (top dose mostly 114 µM), usual class: inhibitors; 390,000 compounds, 1.2% hits
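Fluorescent replication assay: 50 nM final substrate added after a 15 min room-temperature compound preincubation with 10 nM enzyme. Signal taken at 0 min and again at 10 min.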
Numbers stand for hits; 0 = inactive; ? = inconclusive; - = not tested or not shown; ! = not active in a repeat; [ ] = remark or other dose. An excerpt weighted towards active compounds, which were near 2.4% of everything screened. Calls come from the whole dose curve; as a rule, active = well fitted curve in the direction sought with a large enough effect; inconclusive = small, poorly fitted or top-dose-only effect, or another doubt; inactive = no such curve, though single readings can be large; an effect the other way counts as inactive or inconclusive.

SMILES	Pol beta inh	POLK inh	Pol iota inh	FEN1 inh	PGK inhibitor	POLH inh
CC1(C)CC(=O)C(C2(O)C(=O)NC(=O)NC2=O)=C(O)C1	0	0	8.91µM	0	0[11.5 µM]	0
CCOP(=O)(C1=C(O)C(=O)C(C(C)(C)C)=CC1=O)c1ccccc1 (stereo not given)	0	0	31.6µM	0	0	0
C=C1CC[C@H](O)C/C1=C/C=C1\CCC[C@]2(C)[C@H]1CC[C@H]2[C@@H](C)CCCC(C)C	-	0[12 µM]	-	-	-	-
CCN(CC)c1ccc(C=C2C(=O)NC(=S)NC2=O)cc1	0	0	0	?	-	0
CCC(C)(C)O	-	0	-	-	-	-
O=C1NC(=O)C(=Cc2ccc(-c3ccc(F)cc3O)o2)C(=O)N1	0	0	?	17.8µM	0	70.8µM
CCCCC/C=C\C/C=C\C/C=C\C/C=C\CCCC(=O)NCCCC(=O)O	-	14.1µM	-	-	-	-
CC[C@]1(O)CC[C@H]2[C@@H]3CCC4=CCCC[C@@H]4[C@H]3CC[C@@]21C	-	0[19.4 µM]	-	-	-	-
CCOc1ccc(-c2nc3ccc(-c4nc5ccc(N6CCN(C)CC6)cc5[nH]4)cc3[nH]2)cc1	-	0.299µM	-	-	-	-
O=C1NC(=O)C(=Cc2ccc(Sc3ccccc3)o2)C(=O)N1	0	0	?	?	0	?
O=C1NC(=O)C(=Cc2ccc(-c3ccc(Cl)cc3)o2)C(=O)N1	0	0	11.2µM	17.8µM	0	79.4µM
C=CCN1C(=O)/C(=C\c2ccc(N3CCOCC3)o2)C(=O)NC1=S	0	0	?	0	0	28.2µM
Cc1ccc(CCNC(=O)c2cc3cc(S(=O)(=O)N4CCCCC4)ccc3n2C)cc1	0	0	0	?	0	0
CC(=O)Nc1ccc(OC(=O)N2CCN(/[N+]([O-])=N/Oc3ccc([N+](=O)[O-])cc3[N+](=O)[O-])CC2)cc1	-	0	?	?	-	-
CC(C)c1ccc(NC(=O)C2CCC(CNS(=O)(=O)c3ccc4c(c3)CCCC(=O)N4)CC2)cc1 (stereo not given)	0	0	?	0	0	0
O=[N+]([O-])c1ccc(N2CCCC2)c(F)c1Br	0	0	?	0	0	0
N#Cc1c(/N=C/c2c(O)n(Cc3ccco3)c(=O)[nH]c2=O)sc2c1CCCC2	31.6µM	22.4µM	10µM	?	-	14.1µM
Cc1ccc(NC(=O)Nc2ccc3nc(N4CCN(C)CC4)cc(C)c3c2)cc1F	0	0	?	0	0	0
ClCCN(CCCl)c1ccc(C=Nc2ccc(/C=C/c3ccncc3)cc2)cc1	-	0	0	0	-	-
Nc1nc(NCc2ccc(F)cc2)c2[nH]cnc2n1	-	0	0	0	-	-
CCOP(=O)(OCC)C(O)c1ccc2c(c1)OCO2 (stereo not given)	0	0	0	0	0	0
O=C1NC(=O)C(Sc2ccccc2[N+](=O)[O-])C(=O)N1	0	0	10µM	0	0	0
CC1(C)C[C@H]2C=C(C=O)[C@]3(C=O)C[C@]3(C)[C@H]2C1	20µM	?	44.7µM	0	0	0
O=C1NC(=O)C(=Cc2ccc(-c3ccc(S(=O)(=O)N4CCOCC4)cc3)o2)C(=O)N1	0	0	25.1µM	0	0	0
CC/C(CC(c1ccccc1)c1c(O)c2ccccc2oc1=O)=N\NC(N)=S (stereo not given)	?	?	?	0	0	28.2µM
SMILES	Pol beta inh	POLK inh	Pol iota inh	FEN1 inh	PGK inhibitor	POLH inh
O=C(Nc1ccc(Br)cc1C(=O)O)c1ccc2c(c1)C(=O)N(Cc1ccccc1)C2=O	0	0	0	?	0	28.2µM
CCOC(=O)c1ccccc1N	-	0	0	0	0	0
O=C(O)c1ccc[nH]c1=S	0	0	?	0	0	0
CC(C)CCC(=O)OC1CCC2C3CCC4=CC(=O)CC[C@]4(C)C3CC[C@]12C (stereo not given in full)	-	0[19.4 µM]	-	-	-	-
CN(C(=O)Cc1ccc(Cl)c(Cl)c1)[C@H](CN1CCCC1)c1cccc(N=C=S)c1	-	0[19.4 µM]	-	-	-	-
Cc1cc(Oc2cc(NN3CCCCC3)c([N+](=O)[O-])cc2[N+](=O)[O-])ccc1[N+](=O)[O-]	39.8µM	0	?	0	0	0
Nc1ccccc1C(=O)OC1CSC1	56.2µM	0	0	0	0	?
CC1CCN(S(=O)(=O)c2ccc(NN=C(C#N)C#N)cc2)CC1	0	-	-	-	-	-
O=C(O)CO	-	0	-	-	-	-
CC(C)CN(CC(C)C)c1ccc(C=C2C(=O)NC(=S)NC2=O)cc1[N+](=O)[O-]	50.1µM	?	17.8µM	0	0	25.1µM
CCn1c(C)c(C(=O)Nc2ccc(OC)cc2)c2cc(OC)ccc21	0	0	0	0	-	0
CCCCC/C=C\C/C=C\C/C=C\C/C=C\CCCC(=O)NCc1ccoc1	-	7.94µM	-	-	-	-
O=C(O)c1ccccc1NS(=O)(=O)c1cccc(N=Nc2c(O)[nH]c(=S)[nH]c2=O)c1	-	0	?	0	0	0
CCCCC/C=C\C/C=C\C/C=C\C/C=C\CCCC(=O)NCC(=O)O	1.41µM	7.52µM!	2.24µM	?	-	0.501µM
COc1ccc2c(c[n+](C)c3c4cc5c(cc4ccc23)OCO5)c1OC	28.2µM	0	?	?	-	?
CC[C@H](C)/C=C(C)/C=C/C1=CC2=C(Cl)C(=O)[C@@](C)(OC(C)=O)C(=O)C2=CO1	-	?	?	?	?	20µM
C[C@H](N)C(=O)NCC(=O)N[C@H]1CSSC[C@@H](C(=O)O)NC(=O)[C@H](CO)NC(=O)[C@H]([C@@H](C)O)NC(=O)[C@H](Cc2ccccc2)NC(=O)[C@H]([C@@H](C)O)NC(=O)[C@H](CCCCN)NC(=O)[C@H](Cc2c[nH]c3ccccc23)NC(=O)[C@H](Cc2ccccc2)NC(=O)[C@H](Cc2ccccc2)NC(=O)[C@H](CC(N)=O)NC(=O)[C@H](CCCCN)NC1=O	-	0	-	-	-	-
CC(Cc1ccc(C(C)(C)C)cc1)CN1CCCCC1 (stereo not given)	-	0	-	-	-	-
CCCNC1=C(C)C(=O)C2=C(C1=O)C(COC(N)=O)[C@]1(OC)C3NC3CN21 (stereo not given in full)	0	44.7µM	7.94µM	0	0	?
NNc1n[nH]c(=S)n1N	0	0	15.8µM	0	0	0
